# Source: article PMC4336329 (PLoS ONE, 2015)
# About 14,000 (4.5%) of roughly 310,000 compounds showed an effect of 50% or more. The effect is printed as a negative number. The full list was thinned out, with strong results kept by preference.
# Target: human ether-à-go-go-related gene (hERG) potassium channel (human, UniProt Q12809)
# Experiment: primary screen, population patch clamp on CHO cells stably expressing hERG; higher = less effect of the substance
# 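Also: peak tail current of the secondary pulse compared with the same well before compound.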
# Sequence of human ether-à-go-go-related gene (hERG) potassium channel (Q12809 whole entry, looked up): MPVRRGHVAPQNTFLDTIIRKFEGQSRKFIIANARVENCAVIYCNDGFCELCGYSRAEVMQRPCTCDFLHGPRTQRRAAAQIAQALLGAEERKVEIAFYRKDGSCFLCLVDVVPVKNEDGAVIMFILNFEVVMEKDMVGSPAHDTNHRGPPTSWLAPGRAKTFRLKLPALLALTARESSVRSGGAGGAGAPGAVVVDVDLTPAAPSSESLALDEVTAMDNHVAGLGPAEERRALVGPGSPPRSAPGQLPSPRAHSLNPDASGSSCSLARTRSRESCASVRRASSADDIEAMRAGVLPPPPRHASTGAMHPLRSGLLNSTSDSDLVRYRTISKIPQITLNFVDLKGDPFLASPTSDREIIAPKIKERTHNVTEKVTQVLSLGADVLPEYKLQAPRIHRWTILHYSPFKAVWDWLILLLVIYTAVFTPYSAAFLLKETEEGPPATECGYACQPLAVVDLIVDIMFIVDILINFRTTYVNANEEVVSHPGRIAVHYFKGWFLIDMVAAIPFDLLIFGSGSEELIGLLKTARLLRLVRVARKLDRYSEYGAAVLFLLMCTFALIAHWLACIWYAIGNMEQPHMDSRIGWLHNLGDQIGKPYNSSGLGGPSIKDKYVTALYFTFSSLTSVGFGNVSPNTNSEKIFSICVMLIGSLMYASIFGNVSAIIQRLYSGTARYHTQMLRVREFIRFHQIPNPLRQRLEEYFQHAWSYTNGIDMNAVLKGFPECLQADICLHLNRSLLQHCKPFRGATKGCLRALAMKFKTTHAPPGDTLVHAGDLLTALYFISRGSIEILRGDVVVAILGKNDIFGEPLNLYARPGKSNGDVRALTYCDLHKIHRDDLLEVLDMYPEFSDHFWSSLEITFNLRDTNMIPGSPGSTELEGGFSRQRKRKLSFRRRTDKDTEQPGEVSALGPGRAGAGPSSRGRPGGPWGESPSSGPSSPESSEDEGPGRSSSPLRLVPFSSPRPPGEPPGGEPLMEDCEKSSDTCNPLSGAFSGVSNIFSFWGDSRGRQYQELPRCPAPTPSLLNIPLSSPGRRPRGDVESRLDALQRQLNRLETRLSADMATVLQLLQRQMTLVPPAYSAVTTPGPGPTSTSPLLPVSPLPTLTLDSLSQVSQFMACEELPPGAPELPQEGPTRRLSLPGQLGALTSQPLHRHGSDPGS
row,Compound,"hERG current change (%, negative = inhibition) at 10uM [%]"
1,O=C(N=C1SC2CS(=O)(=O)CC2N1c1ccccc1F)C1CCCCC1 (stereo not drawn),8
2,COc1ccc(C(=O)NCc2nnc(SCCOc3ccccc3)n2C)cc1,-15.5
3,COc1cccc(C(=O)C2CCCN(Cc3cccc(OCCO)c3)C2)c1 (stereo not drawn),-48.7
4,COCCn1c(SCCN2CCCCC2)nc2ccccc2c1=O,-78.4
5,Cc1ccc(-c2noc(CSc3nnc(-c4ccccc4)n3C)n2)cc1,-3.5
6,COc1ccc(C(CNC(=O)C(CC(C)C)NS(=O)(=O)c2ccc(C)cc2)N2CCOCC2)cc1 (stereo not drawn),-3.25
7,CC(C)[C@H](NS(=O)(=O)c1ccc(Cl)cc1)C(=O)OCC(=O)c1c(N)n(C)c(=O)n(C)c1=O,-39.9
8,Cc1ccc(C2(O)CN(c3ccccc3C)C3=[N+]2CCS3)cc1.[Br-] (stereo not drawn),-28.1
9,CCCCC/C(=N/O)c1c(C)[nH]c2ccccc12,4.53
10,CC(=O)N1CCc2c(sc(NC(=O)CCS(=O)(=O)c3ccccc3)c2C(N)=O)C1,5.3
11,CN(Cc1nc(Cc2cccc(C(F)(F)F)c2)no1)C1CC(C)(C)NC(C)(C)C1,-12.3
12,O=C(c1ccco1)N1CCN(c2ccc([N+](=O)[O-])cc2F)CC1,-64.9
13,O=C(c1ccco1)N1CCN(S(=O)(=O)c2cccc([N+](=O)[O-])c2)CC1,-20.7
14,CC(C)C(=O)N1CCN(c2nc(-c3ccc(Cl)cc3)cs2)CC1,-82.5
15,CCOC(=O)c1sc2ncn(C(CC)C(=O)OCC)c(=O)c2c1C (stereo not drawn),1.12
16,CCOC(=O)C1CCN(S(=O)(=O)Cc2ccc(Cl)cc2)CC1,1.25
17,O=C(CCc1nc2ccccc2c(=O)[nH]1)N1CCN(c2ccc(F)cc2)CC1,-68
18,Nc1nc(Cn2nnc(-c3ccccc3F)n2)nc(N2CCOCC2)n1,-73.4
19,FC(F)(F)c1cccc(CNC2c3ccccc3-c3ccccc32)c1.O=C(O)C(=O)O,20.4
20,O=C1Cc2ccccc2Sc2ccc(Cl)cc21,16
21,CCc1cc2c(=O)n(Cc3ccco3)c(SCC(=O)N(C)C3CCS(=O)(=O)C3)nc2s1 (stereo not drawn),-79.1
22,CCOC(=O)c1ccc(NC(=O)C2CC2)cc1,-18.4
23,Oc1ccc(-c2cc(-c3ccc(O)cc3)nc(-c3ccccc3)n2)cc1,20.1

row,Compound,"hERG current change (%, negative = inhibition) at 10uM [%]"
1,CN1c2ccccc2C(C)(C)C12C=Cc1cc(O)ccc1O2 (stereo not drawn),-5.61
2,Cc1ccc(S(=O)(=O)N(C)C)cc1NC(=O)C1CCCC1,2.05
3,CCN(CC)C(=O)C1CCCN(c2ccc([N+](=O)[O-])cc2/C=N/NC(=O)c2cccc(Br)c2)C1 (stereo not drawn),-0.713
4,CCCNC(=O)C1CC2Cn3c(nc4ccccc43)C2N1C (stereo not drawn),12.8
5,CCCCCCn1nc(C(=O)N(CC(C)C)c2c(N)n(CCCC)c(=O)[nH]c2=O)c2ccccc2c1=O,-51.9
6,CC(C)(C)c1ccc(OCCC(=O)OCC(=O)NC(=O)NC2CCCC2)cc1,10.7
7,O=C(CNC(=O)c1cccc(F)c1)OCc1cc(=O)n2cc(Br)ccc2n1,-9.66
8,COc1cc2c(C(=O)N3CCN(C)CC3)c(CSc3ccccc3)n(C)c2cc1Br,-74
9,Cc1cc(F)ccc1NC(=O)CCCN(C)S(=O)(=O)c1ccc(F)cc1,-5.3
10,CCC(=O)N1CCN(c2ccccc2NC(=O)COc2ccccc2Cl)CC1,-42.2
11,O=C1C2C(C(=O)N1c1nccs1)C1C=CC2C12CC2 (stereo not drawn),-8.95
12,CC(=O)Nc1ccc(S(=O)(=O)N(CCCN2CCOCC2)Cc2cccs2)cc1.O=C(O)C(=O)O,-20.9
13,CCOC(=O)c1c(NC(=O)C2C3C=CC(C3)C2C(=O)O)sc2c1CCC(C)C2 (stereo not drawn),-6.93
14,Cl.N[C@@H](Cc1c[nH]c2ccccc12)c1nnc(SCc2c(F)cccc2Cl)o1,1.99
15,COc1cccc(CN2CCN(Cc3nc(-c4cccs4)oc3C)CC2CCO)c1 (stereo not drawn),-57
16,COc1ccc(CCC(C)NCc2ccc(C(F)(F)F)cc2)cc1 (stereo not drawn),-66.3
17,COc1ccccc1/C=C/C(=O)OCC(=O)c1cc(C)n(C)c1C,-0.348
18,Cn1nc(-c2ccc(C(=O)O)cc2)c2ccccc2c1=O,11.6
19,O=C(NCCCO)C(=O)Nc1cc2c3c(c1)CCN3C(=O)CC2,11.8
20,N#C/C(=C/c1ccncc1)c1nc2ccccc2s1,2.23
21,NC(=O)C(c1ccc(Sc2ccccc2)nn1)c1ccc(Cl)cc1Cl (stereo not drawn),-43.9
22,O=C(c1cc(=O)c2ccccc2o1)N1CCN(c2ccccc2)CC1,1.71
23,Cc1occc1-c1nnc(SCC(=O)c2ccccc2)n1CC1CCCO1 (stereo not drawn),-8.58

row,Compound,"hERG current change (%, negative = inhibition) at 10uM [%]"
1,Cc1ccc(C(O)(C(=O)NNc2ccc3ccccc3[nH+]2)c2ccc(C)cc2)cc1.[Cl-],12.9
2,CN1/C(=C\C=Nc2ccccc2)C(C)(C)c2ccccc21,-72.1
3,O=C(Nc1nc2ccc(Cl)cc2s1)C1CC1,28.7
4,COc1ccc(C2CC(c3ccc(OC)cc3)n3nc(NC(=O)c4cccs4)nc3N2)cc1 (stereo not drawn),-13.9
5,CCCn1[nH]cc(SC)c(=O)c1=O,-5.83
6,Cl.OC(Cc1ccccc1)(c1ccccc1)C1CN2CCC1CC2 (stereo not drawn),-49.7
7,CCn1c(C)nc2cc(C(=O)NNC(=S)Nc3ccc(F)cc3)ccc21,15.9
8,CC(=O)CCc1ccc(OCCCCn2cncn2)cc1,-4.29
9,CN(Cc1cnccn1)C(=O)C1CCC(=O)N(CCc2ccc(Cl)cc2)C1 (stereo not drawn),-67.9
10,CNCC[C@H](Oc1cccc2ccccc12)c1cccs1.Cl,-36
11,Cc1c(C(C)C)c(=O)n(-c2ccc(S(=O)(=O)N3CCOCC3)cc2)n1C,17.4
12,O=C(CN(Cc1ccccc1)C(=O)c1csnn1)NCc1ccc2c(c1)OCO2,-23.4
13,Cn1c(SCC(=O)NCc2ccc3c(c2)OCO3)nnc1-c1cccs1,-17.1
14,Cc1ccc(NC(=S)NCc2ccccc2Cl)c(C)c1,2.81
15,CCOC(=O)c1c(NC=O)sc2c1CCC2,-2.89
16,CC(C)CN1CCN(Cc2cccc3ncccc23)CC1CCO (stereo not drawn),-2.49
17,O=C(Nc1ccc2c(c1)OCO2)N1CCN(c2cccc(C(F)(F)F)c2)CC1,-1.15
18,Cc1cc(C(=O)C(C)Sc2cccc[n+]2[O-])c(C)n1-c1ccc(Cl)cc1 (stereo not drawn),-12.8
19,CCCC[n+]1c2ccccc2cc2ccccc21.[I-],-32.9
20,Cc1ccccc1NC(=O)CCc1nnc2ccc(N3CCC4(CC3)OCCO4)nn12,8.74
21,CCOC(=O)CCc1c(C)nc(SCc2ccc(C(=O)O)cc2)c(C#N)c1C,-11.7
22,CCOc1cc(CNCCCN2CCOCC2)ccc1OCC(=O)Nc1cccc2ccccc12.Cl,-7.77
23,Cc1ccc(N2C(=O)CC(Nc3cccc4ccccc34)C2=O)cc1 (stereo not drawn),27.6

row,Compound,"hERG current change (%, negative = inhibition) at 10uM [%]"
1,CCOc1ncccc1C(=O)NNC(=O)c1ccc(NS(=O)(=O)c2cccs2)cc1,13
2,Fc1ccc(-c2cc(-c3nnc4n3CCCCC4)c3ccccc3n2)cc1,-63.5
3,COc1ccccc1NC(=O)CN1CCN(c2ccccc2)CC1,-12.7
4,Cc1ccc(C(=O)CSc2cc(C)[nH]c(=O)n2)cc1,6.76
5,Cc1c(Cl)c([N+](=O)[O-])nn1CCCC(=O)Nc1cccc(O)c1,-10.8
6,CCC(=O)NC(=S)N1CCN(c2ccc([N+](=O)[O-])cc2Cl)CC1,-26.4
7,COc1ccc(CCn2c(-c3ccc(OC)cc3)nc3c(c(=O)c4ccccc4n3C)c2=O)cc1,11.4
8,Cc1ccc(S(=O)(=O)N(CC(=O)Nc2cccnc2)c2cccc(Br)c2)cc1,-11.5
9,O=C(CN1CCN(S(=O)(=O)c2ccccc2[N+](=O)[O-])CC1)Nc1ccc(N2CCOCC2)cc1,-12.9
10,CC1CCCCN1CCNc1nc(=S)[nH]c2ccccc12 (stereo not drawn),-67.5
11,CC(Sc1ccc([N+](=O)[O-])cn1)C(=O)Nc1nccs1 (stereo not drawn),-5.58
12,Cc1ccccc1OCC(O)CN1CCN(c2ccc(Cl)cc2)CC1 (stereo not drawn),-66.3
13,CCN(CC)C(=O)CSc1nnc(-c2ccncc2)n1N,13.4
14,O=C(Nc1nc2ccc(SC(F)F)cc2s1)c1ccc(NS(=O)(=O)c2ccc(F)c(F)c2)cc1,-8.03
15,CCOC(=O)[C@H]1[C@H]2COc3ccc(Cl)cc3[C@@H]2N2C(=O)CN(Cc3ccc(Cl)cc3)C(=O)[C@@]12C,2.8
16,CCOC(=O)Cn1c(=O)c2c(nc(N3CCOCC3)n2C)n(C)c1=O,-4.47
17,Cc1ccsc1CNn1cnnc1SCc1ccc(Cl)cc1,13
18,O=C(NCc1ccccn1)c1ccccc1OCc1ccc(F)cc1,-56.9
19,COc1ccc(N(CC(=O)Nc2cc(Cl)ccc2OC)C2=NC3CS(=O)(=O)CC3S2)cc1 (stereo not drawn),-7.35
20,CCN(c1ccccc1)S(=O)(=O)c1ccc(C(=O)Nc2ccncc2)cc1,-68.7
21,CSCCC(NC(=O)c1ccccc1Cl)C(=O)N1CCN(C(C)=O)CC1 (stereo not drawn),-26.9
